Assay [1] can be described thus: ATG_TAL_CIS: Attagene CIS-FACTORIAL HepG2 Assay for human TAL Basal Promoter (AID 2282966).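 Also: background control endpoint measuring basal TAL promoter reporter mRNA not a specific factor.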 The settings on record: HepG2 Attagene cis-factorial TAL promoter reporter; actives raise or lower the signal. Summed up:
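Steps: transfect HepG2 with multiple reporter transcription units; dose 24 h; isolate RNA, reverse-transcribe, PCR-amplify, label with 6-FAM, digest with HpaI; resolve by capillary electrophoresis. Bidirectional fitting against DMSO baseline.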

A short description of assay [2]: ATG_TGFb_CIS: Attagene CIS-FACTORIAL HepG2 Assay for human Transforming Growth Factor (TGF) (AID 2282967). The settings on record: HepG2 Attagene CIS TGFb reporter, mRNA transcription; actives raise or lower the signal. A digest of the protocol:
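Liver HepG2 line, cis-factorial reporter panel, 24 h dosing. Quantitation: RT-PCR products labeled with 6-FAM, cut with HpaI, resolved by capillary electrophoresis; DMSO-referenced bidirectional analysis.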

The nature of assay [3]: ATG_VDRE_CIS: Attagene CIS-FACTORIAL HepG2 Assay for human Vitamin D Receptor Element (VDRE) (AID 2282968). The settings on record: HepG2 VDRE cis-reporter transcription, actives raise or lower the signal. A digest of the protocol: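 Cell-based multiplexed reporter format in human liver HepG2 cells, 24 h post-dose. Fluorescence from capillary electrophoresis of reporter cDNA gives the signal, with DMSO as negative control and baseline.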

The target of assay [4] is X-box-binding protein 1 (Homo sapiens) (UniProt P17861). Briefly: ATG_Xbp1_CIS: Attagene CIS-FACTORIAL HepG2 Assay for human X-box Binding Protein 1 (XBP1) (AID 2282972). Conditions: HepG2 XBP1 cis-element reporter, Attagene multiplex; actives raise or lower the signal. A digest of the protocol: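 HepG2, transient MRTU transfection (cis-promoter driven), 24 h compound exposure. Total RNA → oligo(dT) RT → PCR → 6-FAM labeling → HpaI cut → CE. Bidirectional fit vs DMSO.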
Chain of X-box-binding protein 1 (Homo sapiens) (P17861 whole entry, looked up): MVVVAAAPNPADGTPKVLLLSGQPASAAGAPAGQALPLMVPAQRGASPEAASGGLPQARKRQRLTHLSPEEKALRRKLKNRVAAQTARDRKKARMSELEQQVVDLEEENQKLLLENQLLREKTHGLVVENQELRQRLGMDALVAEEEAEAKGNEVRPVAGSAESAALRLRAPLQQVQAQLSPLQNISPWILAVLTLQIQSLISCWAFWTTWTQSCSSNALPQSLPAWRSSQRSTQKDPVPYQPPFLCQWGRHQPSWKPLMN

The nature of assay [5]: ATG_GAL4_TRANS: Attagene TRANS-FACTORIAL HepG2 Assay for GAL4 (Internal Marker) (AID 2282976; active = hit-call score of the fitted dose curve at least 0.9, where 1 is the maximum). The settings on record: HepG2 Attagene TRANS GAL4 internal marker reporter. Summed up: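 Liver HepG2 line bearing multiplexed GAL4-UAS reporter constructs; 24 h chemical treatment. Transcripts were quantified as fluorescent fragments on capillary electrophoresis after RT-PCR and HpaI cut, with activity fitted upward from DMSO.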

Assay [6] concerns the target Glucocorticoid receptor (Homo sapiens) (UniProt P04150). The experiment in a line: ATG_GR_TRANS: Attagene TRANS-FACTORIAL HepG2 Assay for human Glucocorticoid Receptor (GR) (AID 2282978; active = hit-call score of the fitted dose curve at least 0.9, where 1 is the maximum;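 also: activators score as hits since higher reporter transcript over DMSO is fitted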). Conditions: HepG2 Attagene TRANS GR reporter, mRNA transcription. Summed up:
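HepG2 cells transiently transfected with multiplexed reporter units in which chimeric NR-GAL4 proteins drive GAL4-UAS reporters; 24 h compound exposure. Reporter mRNA measured by RT-PCR, 6-FAM labelling, HpaI digestion and capillary electrophoresis; gain-of-signal fitted versus DMSO.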

Assay [7] concerns the target Oxysterols receptor LXR-alpha (Homo sapiens) (UniProt Q13133). The experiment in a line: ATG_LXRa_TRANS: Attagene TRANS-FACTORIAL HepG2 Assay for human Liver X Receptor alpha (LXRa) (AID 2282980; active = hit-call score of the fitted dose curve at least 0.9, where 1 is the maximum). Conditions: HepG2 Attagene TRANS reporter, LXRa transactivation. A digest of the protocol:
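In this multiplexed TRANS system, compounds act on HepG2 cells carrying GAL4-UAS reporter units and a receptor-GAL4 fusion for 24 h. Induced reporter RNA is amplified, fluorescently labelled and sized by capillary electrophoresis, with DMSO as baseline.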

In assay [8] the target is Hepatocyte nuclear factor 4-alpha (Homo sapiens) (UniProt P41235). The experiment in a line: ATG_HNF4a_TRANS: Attagene TRANS-FACTORIAL HepG2 Assay for human Hepatocyte Nuclear Factor 4 alpha (HNF4a) (AID 2282982; active = hit-call score of the fitted dose curve at least 0.9, where 1 is the maximum). Conditions: HepG2 HNF4a transactivation reporter, mRNA readout. Summed up: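 Gain-of-signal mRNA induction, relative to DMSO vehicle, was read after 24 h compound treatment of HepG2 cells bearing transfected GAL4-UAS reporters. Detection used RT-PCR, 6-FAM primer extension and capillary electrophoresis.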
Chain of Hepatocyte nuclear factor 4-alpha (Homo sapiens) (P41235 whole entry, looked up, the tested form may be a part): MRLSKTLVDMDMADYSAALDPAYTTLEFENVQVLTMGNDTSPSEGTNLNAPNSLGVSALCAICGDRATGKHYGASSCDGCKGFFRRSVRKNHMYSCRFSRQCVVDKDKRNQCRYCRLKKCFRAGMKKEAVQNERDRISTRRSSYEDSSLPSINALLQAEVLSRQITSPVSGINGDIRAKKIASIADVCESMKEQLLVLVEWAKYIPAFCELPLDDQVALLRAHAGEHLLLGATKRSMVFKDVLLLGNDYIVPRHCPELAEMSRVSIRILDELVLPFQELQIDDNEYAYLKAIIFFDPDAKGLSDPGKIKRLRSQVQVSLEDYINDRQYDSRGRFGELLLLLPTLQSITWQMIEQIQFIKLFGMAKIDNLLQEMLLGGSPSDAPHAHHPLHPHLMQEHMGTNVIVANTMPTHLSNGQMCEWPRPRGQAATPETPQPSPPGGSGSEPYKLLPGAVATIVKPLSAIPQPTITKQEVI

Assay [9] is described as follows: ATG_M_06_TRANS: Attagene TRANS-FACTORIAL HepG2 Assay for M06 Transcription Factor (Internal Marker) (AID 2282983; active = hit-call score of the fitted dose curve at least 0.9, where 1 is the maximum). Conditions: HepG2 Attagene TRANS M06 internal marker reporter. Summed up:
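Internal-marker background readout from a multiplexed TRANS reporter system in HepG2; 24 h dosing; mRNA induction quantified by RT-PCR plus capillary electrophoresis fluorescence; DMSO as negative control and baseline.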

Assay [10] in a line: ATG_M_32_TRANS: Attagene TRANS-FACTORIAL HepG2 Assay for M32 Transcription Factor (Internal Marker) (AID 2282984; active = hit-call score of the fitted dose curve at least 0.9, where 1 is the maximum;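 also: transcript level of a background control reporter unit measured by RT-PCR and capillary electrophoresis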). The settings on record: HepG2 Attagene TRANS M32 internal marker reporter. Summed up:
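Capillary electrophoresis of 6-FAM-labelled reporter fragments gives the signal; data fitted for gain over DMSO negative control. Source: HepG2 cells bearing transient multiple reporter transcription units, 24 h exposure.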

Assay [11] deals with Nuclear receptor subfamily 4 group A member 2 (Homo sapiens) (UniProt P43354). The experiment in a line: ATG_NURR1_TRANS: Attagene TRANS-FACTORIAL HepG2 Assay for human Nuclear Receptor Related Protein 1 (NURR1) (AID 2282985; active = hit-call score of the fitted dose curve at least 0.9, where 1 is the maximum). Conditions: HepG2 Attagene TRANS reporter, mRNA readout. Summed up: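 HepG2 / transient MRTU transfection / 24 h compound exposure / RT-PCR + CE fluorescence of reporter mRNA / gain-of-signal vs DMSO.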
Chain of Nuclear receptor subfamily 4 group A member 2 (Homo sapiens) (P43354 whole entry, looked up): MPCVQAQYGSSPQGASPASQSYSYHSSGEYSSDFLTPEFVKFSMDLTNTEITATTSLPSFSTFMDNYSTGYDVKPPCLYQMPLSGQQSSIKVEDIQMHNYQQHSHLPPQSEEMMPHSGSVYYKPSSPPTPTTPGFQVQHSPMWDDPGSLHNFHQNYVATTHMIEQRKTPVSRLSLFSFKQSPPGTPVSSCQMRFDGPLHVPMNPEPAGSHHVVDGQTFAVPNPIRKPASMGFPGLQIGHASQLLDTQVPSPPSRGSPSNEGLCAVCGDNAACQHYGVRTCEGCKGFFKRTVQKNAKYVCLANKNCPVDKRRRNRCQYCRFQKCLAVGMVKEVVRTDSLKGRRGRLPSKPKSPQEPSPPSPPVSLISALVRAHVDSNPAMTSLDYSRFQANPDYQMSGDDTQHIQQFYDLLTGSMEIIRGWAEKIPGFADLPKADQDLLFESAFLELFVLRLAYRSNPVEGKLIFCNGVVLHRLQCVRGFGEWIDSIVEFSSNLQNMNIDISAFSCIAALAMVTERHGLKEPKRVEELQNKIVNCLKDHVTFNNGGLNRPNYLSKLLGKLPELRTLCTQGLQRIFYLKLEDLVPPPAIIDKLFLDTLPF

Assay [12] addresses Nuclear respiratory factor 1 (Homo sapiens) (UniProt Q16656). Briefly: ATG_NRF1_CIS: Attagene CIS-FACTORIAL HepG2 Assay for human Nuclear Respiratory Factor 1 (NRF1) Orphan Gene (AID 2282987). The settings on record: HepG2 NRF1 cis-element reporter, Attagene multiplex; actives raise or lower the signal. A digest of the protocol: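 HepG2 cells transiently transfected with multiple reporter transcription units under cis-regulatory promoter control, so endogenous transcription-factor activity is read. After 24 h compound exposure, reporter mRNA quantified by RT-PCR, fluorescent labelling, HpaI digestion and capillary electrophoresis; bidirectional fitting versus DMSO.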

The target of assay [13] is Estrogen-related receptor gamma (Homo sapiens) (UniProt P62508). Briefly: ATG_ERRg_TRANS: Attagene TRANS-FACTORIAL HepG2 Assay for human Estrogen-Related Receptor gamma (ERRg) (AID 2282977; active = hit-call score of the fitted dose curve at least 0.9, where 1 is the maximum;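 also: hits increase reporter signal over DMSO so potencies reflect activators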). The settings on record: HepG2 Attagene TRANS reporter, ERRg transactivation. Summed up: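 HepG2 cells transiently transfected with multiplexed GAL4-UAS reporter units and chimeric NR-Gal4 constructs were exposed to test chemicals for 24 h. Reporter mRNA was measured by RT-PCR, 6-FAM primer extension, HpaI digestion and capillary electrophoresis; gain-of-signal versus DMSO.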
Chain of Estrogen-related receptor gamma (Homo sapiens) (P62508 whole entry, looked up, the tested form may be a part): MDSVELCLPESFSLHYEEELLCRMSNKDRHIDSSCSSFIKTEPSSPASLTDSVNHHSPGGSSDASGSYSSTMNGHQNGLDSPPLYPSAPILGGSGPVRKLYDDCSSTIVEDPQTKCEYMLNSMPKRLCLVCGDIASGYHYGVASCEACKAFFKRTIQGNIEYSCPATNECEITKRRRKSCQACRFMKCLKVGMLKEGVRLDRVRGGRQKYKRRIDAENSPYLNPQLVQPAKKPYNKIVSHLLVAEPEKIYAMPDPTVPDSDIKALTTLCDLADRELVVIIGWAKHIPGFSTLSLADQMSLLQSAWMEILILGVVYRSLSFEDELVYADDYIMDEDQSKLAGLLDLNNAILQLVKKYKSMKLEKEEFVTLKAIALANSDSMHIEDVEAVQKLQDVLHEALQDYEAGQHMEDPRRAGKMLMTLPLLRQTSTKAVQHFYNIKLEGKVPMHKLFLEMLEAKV

In assay [14] the target is Oxysterols receptor LXR-beta (Homo sapiens) (UniProt P55055). Briefly: ATG_LXRb_TRANS: Attagene TRANS-FACTORIAL HepG2 Assay for human Liver X Receptor beta (LXRb) (AID 2282981; active = hit-call score of the fitted dose curve at least 0.9, where 1 is the maximum). The settings on record: HepG2 Attagene TRANS GAL4-LXRb reporter, mRNA. Summed up:
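Gain-of-signal mRNA reporter endpoint, DMSO as negative control. Transiently transfected HepG2 cells carrying the NR-Gal4 chimera and GAL4-UAS reporter units were treated 24 h; transcripts quantified by RT-PCR and capillary electrophoresis fluorescence.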

The target of assay [15] is Transcriptional activator Myb (Homo sapiens) (UniProt P10242). Briefly: ATG_Myb_CIS: Attagene CIS-FACTORIAL HepG2 Assay for human Myeloblastosis (Myb) Proto-Oncogene Transcription Factor (AID 2282986). The settings on record: HepG2 Attagene CIS-FACTORIAL Myb reporter transcription; actives raise or lower the signal. Summed up:
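HepG2 cells were transiently transfected with cis-regulated multiple reporter transcription units reflecting endogenous Myb activity, then exposed to compound for 24 hours. Reporter mRNA was measured by RT-PCR with capillary electrophoresis; bidirectional fitting versus DMSO baseline.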

Assay [16] is described as follows: ATG_M_19_TRANS: Attagene TRANS-FACTORIAL HepG2 Assay for M19 Transcription Factor (Internal Marker) (AID 2282974; active = hit-call score of the fitted dose curve at least 0.9, where 1 is the maximum). Conditions: HepG2 Attagene TRANS-FACTORIAL M19 internal marker reporter. A digest of the protocol:
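HepG2 cells transiently transfected with multiple GAL4-UAS reporter transcription units were exposed to chemicals for 24 h. Reporter mRNA was read by RT-PCR, 6-FAM primer extension, HpaI digestion and capillary electrophoresis; gain of signal fitted relative to DMSO.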

Assay [17] has as its target Bile acid receptor (Homo sapiens) (UniProt Q96RI1). Briefly: ATG_FXR_TRANS: Attagene TRANS-FACTORIAL HepG2 Assay for Farnesoid X Receptor (FXR) (AID 2282979; active = hit-call score of the fitted dose curve at least 0.9, where 1 is the maximum;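 also: hits raise reporter mRNA above DMSO so AC50 marks FXR activation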). Conditions: HepG2 Attagene TRANS FXR-GAL4 reporter transcription. A digest of the protocol:
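After 24 h chemical treatment of transfected HepG2 cells, GAL4-UAS reporter transcripts driven by an exogenous FXR-GAL4 fusion were measured by RT-PCR and capillary electrophoresis. Increases over DMSO were fitted.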

Inconclusive results are not listed. Active and inactive are the calls of the source. The calls were made as follows, unless noted: active = hit-call score of the fitted dose curve at least 0.9, where 1 is the maximum; inactive = score below 0.9.

Chain of Glucocorticoid receptor (Homo sapiens) (P04150 whole entry, looked up, the tested form may be a part): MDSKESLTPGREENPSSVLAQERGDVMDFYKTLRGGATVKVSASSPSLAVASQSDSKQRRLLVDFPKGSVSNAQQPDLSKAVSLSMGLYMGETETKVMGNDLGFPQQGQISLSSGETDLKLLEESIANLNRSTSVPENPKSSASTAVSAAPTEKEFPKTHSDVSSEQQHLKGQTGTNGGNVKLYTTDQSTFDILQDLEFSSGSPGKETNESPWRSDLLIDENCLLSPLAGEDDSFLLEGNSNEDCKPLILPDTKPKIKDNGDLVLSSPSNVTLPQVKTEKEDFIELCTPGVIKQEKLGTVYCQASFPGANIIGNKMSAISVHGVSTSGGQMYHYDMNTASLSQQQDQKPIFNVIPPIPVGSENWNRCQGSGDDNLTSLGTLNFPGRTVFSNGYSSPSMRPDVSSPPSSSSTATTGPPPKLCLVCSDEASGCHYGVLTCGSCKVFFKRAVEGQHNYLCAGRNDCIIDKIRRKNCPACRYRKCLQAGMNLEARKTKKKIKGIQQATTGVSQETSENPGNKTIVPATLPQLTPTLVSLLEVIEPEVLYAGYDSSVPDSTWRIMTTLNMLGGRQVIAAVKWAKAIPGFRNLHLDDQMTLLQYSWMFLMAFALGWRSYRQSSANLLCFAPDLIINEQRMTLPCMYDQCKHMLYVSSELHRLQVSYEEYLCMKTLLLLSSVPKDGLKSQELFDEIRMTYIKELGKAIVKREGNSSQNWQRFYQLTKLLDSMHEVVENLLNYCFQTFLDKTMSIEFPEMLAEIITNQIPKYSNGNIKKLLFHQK
Chain of Oxysterols receptor LXR-beta (Homo sapiens) (P55055 whole entry, looked up, the tested form may be a part): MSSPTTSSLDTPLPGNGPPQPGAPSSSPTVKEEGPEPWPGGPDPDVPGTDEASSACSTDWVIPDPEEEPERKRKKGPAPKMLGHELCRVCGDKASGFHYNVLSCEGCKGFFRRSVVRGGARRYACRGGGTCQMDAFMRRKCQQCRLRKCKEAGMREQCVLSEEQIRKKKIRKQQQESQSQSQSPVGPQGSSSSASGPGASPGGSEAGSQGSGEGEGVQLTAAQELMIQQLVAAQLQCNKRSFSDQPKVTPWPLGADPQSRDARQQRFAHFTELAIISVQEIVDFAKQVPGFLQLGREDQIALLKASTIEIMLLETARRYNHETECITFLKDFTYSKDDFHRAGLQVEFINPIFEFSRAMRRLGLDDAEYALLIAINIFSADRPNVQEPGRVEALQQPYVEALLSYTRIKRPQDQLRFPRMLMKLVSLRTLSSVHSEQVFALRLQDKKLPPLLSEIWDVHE
Chain of Nuclear respiratory factor 1 (Homo sapiens) (Q16656 whole entry, looked up): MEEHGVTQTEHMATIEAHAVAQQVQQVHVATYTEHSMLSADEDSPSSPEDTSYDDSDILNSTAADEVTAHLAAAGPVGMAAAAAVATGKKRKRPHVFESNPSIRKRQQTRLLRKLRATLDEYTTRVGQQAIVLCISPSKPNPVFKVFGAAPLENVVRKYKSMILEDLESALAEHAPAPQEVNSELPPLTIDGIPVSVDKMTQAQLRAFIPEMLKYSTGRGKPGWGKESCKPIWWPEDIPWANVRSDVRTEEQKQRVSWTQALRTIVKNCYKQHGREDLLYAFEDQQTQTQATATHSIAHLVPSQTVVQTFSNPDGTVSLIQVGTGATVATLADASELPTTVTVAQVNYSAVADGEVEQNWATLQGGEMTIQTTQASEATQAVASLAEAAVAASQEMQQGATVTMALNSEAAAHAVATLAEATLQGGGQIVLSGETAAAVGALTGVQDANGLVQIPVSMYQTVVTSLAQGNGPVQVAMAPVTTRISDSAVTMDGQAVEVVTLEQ
Chain of Oxysterols receptor LXR-alpha (Homo sapiens) (Q13133 whole entry, looked up, the tested form may be a part): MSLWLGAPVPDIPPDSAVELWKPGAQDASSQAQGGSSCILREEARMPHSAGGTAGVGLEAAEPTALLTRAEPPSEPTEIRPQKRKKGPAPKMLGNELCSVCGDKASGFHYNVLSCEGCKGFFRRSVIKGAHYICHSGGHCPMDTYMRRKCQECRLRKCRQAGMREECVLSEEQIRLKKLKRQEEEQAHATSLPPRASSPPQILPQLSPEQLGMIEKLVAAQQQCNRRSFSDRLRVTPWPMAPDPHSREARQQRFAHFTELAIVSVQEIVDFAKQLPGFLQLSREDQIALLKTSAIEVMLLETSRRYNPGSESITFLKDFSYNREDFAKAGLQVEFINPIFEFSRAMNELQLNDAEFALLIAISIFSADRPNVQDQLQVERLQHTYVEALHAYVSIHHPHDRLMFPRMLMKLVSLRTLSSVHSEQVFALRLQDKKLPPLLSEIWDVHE
Chain of Transcriptional activator Myb (Homo sapiens) (P10242 whole entry, looked up): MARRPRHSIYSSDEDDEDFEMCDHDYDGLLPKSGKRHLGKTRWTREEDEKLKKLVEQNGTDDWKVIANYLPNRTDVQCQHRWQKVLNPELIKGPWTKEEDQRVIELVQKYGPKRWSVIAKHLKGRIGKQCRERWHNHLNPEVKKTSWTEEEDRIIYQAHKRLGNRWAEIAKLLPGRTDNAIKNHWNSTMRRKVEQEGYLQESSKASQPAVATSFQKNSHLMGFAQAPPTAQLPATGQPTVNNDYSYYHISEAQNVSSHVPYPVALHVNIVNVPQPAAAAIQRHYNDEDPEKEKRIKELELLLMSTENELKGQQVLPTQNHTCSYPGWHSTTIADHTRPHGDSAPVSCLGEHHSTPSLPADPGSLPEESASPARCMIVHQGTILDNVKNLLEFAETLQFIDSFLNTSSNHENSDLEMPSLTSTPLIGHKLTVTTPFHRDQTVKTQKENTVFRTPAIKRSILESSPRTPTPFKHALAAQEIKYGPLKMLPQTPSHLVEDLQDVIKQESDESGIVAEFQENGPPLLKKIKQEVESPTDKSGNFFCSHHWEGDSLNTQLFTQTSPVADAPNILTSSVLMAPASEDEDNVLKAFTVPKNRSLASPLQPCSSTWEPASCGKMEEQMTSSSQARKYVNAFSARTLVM

Take `C=CCOCC(O)CCl` (stereo unspecified): the call in assay [1], in [2], in [4], in assay [5], in assay [6] and in [7] was inactive. Moreover, the compound was called inactive in [8], in assay [9], in assay [10], in assay [11] and in [12]. For the same compound, in assay [3], the AC50 is 34.8 µM (active).

As to `Cc1ccccc1C`, the compound was classed as inactive in assay [1], in assay [2], in [3], in assay [4], in assay [5] and in [13]. The outcome in assay [7], in assay [14], in assay [8], in assay [9], in [10] and in [11] was inactive. In addition, the compound was classed as inactive in assay [15] and in [12].

Turning to `CCC(C)C=O` (stereo unspecified), the outcome in assay [1], in [2], in assay [3], in assay [4], in [16] and in assay [7] was inactive. Further, the outcome in assay [11], in assay [15] and in [12] was inactive.

With `O=S1(=O)OC(c2ccc(O)cc2)(c2ccc(O)cc2)c2ccccc21`, the compound was classed as inactive in assay [1], in assay [2], in assay [3], in [4], in [16] and in assay [13]. In addition, the compound was classed as inactive in assay [14], in assay [8], in assay [9], in [11], in assay [15] and in assay [12].

Take `O=C1CCC(=O)N1Cl`: the compound was classed as inactive in assay [1], in assay [2], in [3], in assay [4], in [16] and in [5]. In addition, the call in assay [14], in assay [8], in assay [9], in [10], in assay [11] and in [15] was inactive. The compound was called inactive in assay [12].

As to `COC(=O)c1sccc1S(N)(=O)=O`, the result in [1], in [2], in [3], in [4], in [16] and in assay [13] was inactive. For the same compound, the call in assay [17], in assay [9], in assay [10], in assay [11], in assay [15] and in assay [12] was inactive.

As for `O=S(=O)(O)c1ccc2cc(O)c(S(=O)(=O)O)cc2c1`, the compound was classed as inactive in [1], in assay [2], in assay [3], in [16], in [14] and in assay [10]. Moreover, the call in [15] and in assay [12] was inactive. For the same compound, in assay [4], the AC50 is 172 µM (active).

As to `CC(C)(C)c1n[nH]c(=O)n(N)c1=O`, the compound was called inactive in assay [1], in [2], in [3], in [4], in [16] and in [13]. Also, the call in assay [6], in assay [14], in assay [8], in [9], in assay [15] and in [12] was inactive.

For `c1cc(C(c2ccc(OCC3CO3)cc2)C(c2ccc(OCC3CO3)cc2)c2ccc(OCC3CO3)cc2)ccc1OCC1CO1` (stereo unspecified), the half-maximal activity concentration (AC50) is 44.8 µM (active) in assay [1], 17 µM (active) in assay [3] and 22.9 µM (active) in [4]. Moreover, the compound was called inactive in assay [2], in [16], in [6], in assay [9], in assay [10] and in [12].

With `CC(=O)OCC(C)OC(C)=O` (stereo unspecified), the outcome in [1], in assay [2], in assay [3], in [4], in assay [16] and in assay [17] was inactive. The compound was called inactive in [7], in [14], in assay [8], in [9], in [10] and in [15]. In addition, in assay [12], the compound was called inactive.

Regarding `CC(C)(Oc1ccc(C2CC2(Cl)Cl)cc1)C(=O)O` (stereo unspecified), the compound was called inactive in [1], in assay [2], in assay [3], in [4], in assay [16] and in assay [5]. In addition, the compound was called inactive in [7], in assay [9], in assay [10], in assay [15] and in assay [12].

These data come from PubChem BioAssay (EPA / NIEHS).
